The values that follow come from PubChem BioAssay AID651635 (National Center for Advancing Translational Sciences (NCATS), 2012).

In all, about 400,000 compounds went through this assay and about 1,900 (0.47%) were called active. A call without a number means that no potency is given here. Inconclusive results (about 14%) are left out. Calls come from the whole dose curve; as a rule, active = well fitted cell-killing curve with a large enough effect; inconclusive = small, poorly fitted or top-dose-only effect, or effect the other way; inactive = no such curve, though single readings can be large or run the other way. The full list was thinned out, with actives kept by preference.
Potency is the fitted concentration of half-maximal effect.

The assay can be described thus: Viability Counterscreen for Primary qHTS for Inhibitors of ATXN expression. Note: nearly all actives have a fitted effect of over 40% in size. The conditions noted are these: S2 cells (HEK-293 line with an ATXN2-luciferase reporter) viability, CellTiter-Fluor protease fluorescence, 24 h; series mostly up to 56.7 µM.
In the case of `OCC1CCCN(c2nc3cc4c(cc3cc2CNCc2cccs2)OCO4)C1` (centres undefined), the Potency result is “inactive”.
As for `O=C(CN1C(=O)COc2ccc(S(=O)(=O)N3CCCCCC3)cc21)N1CCN(c2cccc(C(F)(F)F)c2)CC1`, the Potency entry was “inactive”.
`CCC(=O)Nc1ccc(Nc2nc(Cl)nc(Nc3ccc(NC(=O)CC)cc3)n2)cc1`: the Potency entry is “inactive”.
In the case of `CCOC(=O)c1scc(-c2ccccc2)c1S(=O)(=O)Nc1ccccc1F`, the Potency result is “inactive”.
Take `COC(=O)c1nc(Cl)c(Cl)nc1N`: the Potency was 15.8 µM (active).
For `COc1ccccc1-c1ccc(C(=O)N(C)C(C)c2ccon2)c(N2CCN(c3ccccc3F)CC2)n1` (centres undefined) the value was “inactive”; for `O=C(OCc1cn([C@@H]2C[C@H](c3ccc(Cl)cc3)N(Cc3cccs3)C[C@H]2O)nn1)c1ccccc1`, “inactive”.
For `NC(=O)C1(Nc2ccccc2Cl)CCCC1` the value was “inactive”; for `C=CC[C@@H](CC(=O)N[C@H](CO)Cc1ccccc1)C(=O)N[C@@H](COC(=O)[C@@H](CC=C)Cc1ccc(F)cc1)Cc1c[nH]c2ccccc12`, “inactive”.
The figure for `CCOC(=O)/C(=C\c1ccc([N+](=O)[O-])cc1)C(=O)c1cc(C(C)=O)c(Nc2ccccc2)s1` is 31.6 µM (active); for `O=C(COC(=O)CCc1c[nH]c(=O)[nH]1)Nc1ccccc1Cl` it is “inactive”; for `c1ccc(CN2CCN(Cc3ccc4c(c3)CN(Cc3c[nH]c5ccccc35)CCO4)CC2)nc1` it is “inactive”.
`CC(C)C[C@H]1CNC(=O)C(=O)N1C[C@@H]1CCCN1C[C@H](Cc1ccccc1)N1C[C@H](CC(C)C)N(CC2CCCCCC2)C(=O)C1=O`: the Potency entry is “inactive”.
Consider `COCc1c(C(=O)NC2CCCCC2)cnn1-c1nccc(-c2ccccc2OC)n1`, for which the Potency entry is “inactive”.
The figure for `C#Cc1cc(N2CCN(C(=O)c3ccoc3)CC2)n2nc(-c3cccc(Cl)c3)cc2n1` is 15.8 µM (active); for `COc1ccc(C(O)c2nc(-c3ccc(OC)nc3)cs2)cc1` (centres undefined) it is “inactive”.
The entry for `Cc1c(O)cc2c(c1C)O[C@](C)(CCC[C@H](C)CCC[C@H](C)CCCC(C)C)CC2` is “inactive”; for `COc1ccc(CN2CCC3(CCC(CNC(=O)c4ccco4)O3)CC2)cc1OC` (centres undefined) it is “inactive”; for `Cc1coc2c(O)cc3c(c12)OC1(N2CCCCC2)C(=O)NCCCC31` (centres undefined) it is 31.6 µM (active).
For `Cc1ccc(CN2CC(N3CCC(Cc4ccccc4)CC3)CS2(=O)=O)cc1` (centres undefined) the value was “inactive”; for `COCCCN1CCC(NC(=O)c2cc(Cl)c(N)c3c2OCC3)CC1`, “inactive”; for `COC(=O)c1ccccc1-c1cc(C)cc2c1OC(CNC(=O)C1CCOC1)C2` (centres undefined), “inactive”.
Regarding `C=CC[C@@H](CC(=O)N[C@H](CO)Cc1ccccc1)C(=O)N[C@H](C)COC(=O)[C@@H](CC=C)Cc1ccc(F)cc1`, the Potency entry was “inactive”.
Regarding `C=CC[C@H](CC(=O)OC(C)(C)C)C(=O)OC[C@H]1CCCN1C(=O)[C@H](CC=C)CC(=O)N(CCO)Cc1ccccc1`, the Potency result was “inactive”.
For `COc1cc(NC(=O)c2[nH]cnc2C(N)=O)cc(C(=O)Nc2cccc(C(F)(F)F)c2)c1`, the Potency is 10 µM (active).
Regarding `Cc1c(C(=O)Nc2ccccn2)oc2ccc(Br)cc12`, the Potency entry was “inactive”.
`Cc1ccc(-c2cnc(C(O)c3cc(Cl)cc(Cl)c3)[nH]2)cc1` (centres undefined): the Potency entry is “inactive”.
As to `O=C(O)C(=Cc1ccc([N+](=O)[O-])cc1)CCc1ccccc1`, the Potency result is “inactive”.
`COc1cccc(NC(=O)Nc2ccc(F)cc2)c1`: the Potency entry was “inactive”.
For `O[C@H]1CN(Cc2cccs2)[C@@H](c2ccc(Cl)cc2)C[C@@H]1n1cc(C2CC2)nn1` the value was “inactive”; for `CC1(Cc2cccc(C#N)c2)C(=O)Nc2ccc(-c3cccc(C(F)(F)F)c3)cc21` (centres undefined), 25.1 µM (active).
For `CC(C)(CCl)C(=O)Nc1ccc(Sc2ccc(F)cc2)cc1` the value was “inactive”.
With `Cc1cc(-c2ccnc(-n3ncc(C(=O)NCCc4ccncc4)c3C)n2)c(C)s1`, the Potency entry was “inactive”.
Take `COc1ccc(NC(=O)C(=O)NCc2ccco2)cc1`: the Potency entry was “inactive”.
For `CC(=O)c1ccc(Nc2nc(C(N)c3ccccc3)cs2)cc1` (centres undefined) the value was “inactive”.
In the case of `CCOC(=O)[C@]12CCC=C1N(Cc1ccco1)C(=O)[C@H](CC(=O)NCc1cccc(C(F)(F)F)c1)C2`, the Potency entry was “inactive”.
The entry for `CC(C)(C)OC(=O)N1CCN(C(=O)c2[nH]c(C(F)(F)F)nc2-c2ccccc2)CC1` is “inactive”; for `CCN(CC)c1ccc(/C=N/NC(=O)c2cnccn2)c(O)c1` it is 7.94 µM (active).
Consider `CCCc1ccc(C(O)c2ncc(-c3cccc(OC)c3)[nH]2)cc1` (centres undefined), for which the Potency result was “inactive”.
The entry for `COc1ccc(C2CC(c3cccc(OC)c3)=NN2c2ccc(S(N)(=O)=O)cc2)cc1` (centres undefined) is “inactive”; for `CC1(C)OC[C@@H](COC(=O)CCc2ccc(OC[C@@H](O)CNCCNC(=O)N3CCOCC3)cc2)O1` it is “inactive”; for `O=c1cc(O)c(-c2cccc(C(F)(F)F)c2)c(Cl)[nH]1` it is “inactive”.
Turning to `CCOC(=O)N1CCC(N2CCOc3ccc(CN4CCC(O)(c5cccnc5)CC4)cc3C2)CC1`, the Potency entry was “inactive”.
For the compound `CCCCOC(=O)/C(C#N)=C/c1ccc(-c2cccc(C(F)(F)F)c2)o1`, the Potency entry was “inactive”.
`COc1ccc(-c2cc(NC=O)c3ncc(-c4ccccc4)n3c2)cc1OC`: the Potency entry is “inactive”.
For the compound `COc1ccc(-c2nc3nc(C)cc(C)n3c2Nc2c(C)cccc2C)cc1`, the Potency was 28.2 µM (active).
For `Cc1nnc(C(=O)NC(C)(C)c2nc(C(=O)NCc3ccc(F)cc3)c(O)c(=O)n2C)o1` the value was “inactive”.
Regarding `CC(C)c1cccc(C(C)C)c1Nc1cn[nH]c1`, the Potency result is “inactive”.
In the case of `Cc1cc(C)c2oc(C(=O)Nc3ccc(S(=O)(=O)N4CCCCCC4)cc3)cc(=O)c2c1`, the Potency result is “inactive”.
The figure for `CCCCNC(=O)C(C)N(CCN(C)C)C(=O)CCCCCN1C(=O)NC(c2ccc(Cl)cc2)C(C(=O)OCc2ccccc2)=C1C` (centres undefined) is 22.4 µM (active).
The figure for `CCCCc1c(-c2ccc(Br)cc2)ncn1CCc1ccccc1OC` is 15.8 µM (active); for `Cc1nc2c(OCc3ccc(Cl)cc3Cl)cccn2c1N(C)CC1CC1` it is 20 µM (active); for `CCCCOCCOC(=O)c1cccnc1` it is “inactive”.
The entry for `CC1(C)[C@H](O[C@H]2O[C@H](C(=O)O)[C@@H](O)[C@H](O)[C@H]2O[C@@H]2O[C@H](C(=O)O)[C@@H](O)[C@H](O)[C@H]2O)CC[C@@]2(C)[C@H]1CC[C@]1(C)[C@H]2C(=O)C=C2[C@H]3C[C@@](C)(C(=O)O)CC[C@]3(C)CC[C@]21C` is “inactive”.
